Bioassay records deposited in PubChem BioAssay by The Scripps Research Institute Molecular Screening Center.
HTR5A ag = HTR5A agonism, opioid heterodimer counter-screen; P47898; HTR5A agonist assay, luminescence, cell-based; activation, % at 9.3 µM; 0.61% of 340,000 active; AID 504692; in the data active = activation mostly above about 9.5%, no sharp cut-off; inactive = mostly below about 7.6%;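 note: 0% = cells with vehicle only and 100% = reference agonist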
Target sequence (P47898 whole entry, looked up): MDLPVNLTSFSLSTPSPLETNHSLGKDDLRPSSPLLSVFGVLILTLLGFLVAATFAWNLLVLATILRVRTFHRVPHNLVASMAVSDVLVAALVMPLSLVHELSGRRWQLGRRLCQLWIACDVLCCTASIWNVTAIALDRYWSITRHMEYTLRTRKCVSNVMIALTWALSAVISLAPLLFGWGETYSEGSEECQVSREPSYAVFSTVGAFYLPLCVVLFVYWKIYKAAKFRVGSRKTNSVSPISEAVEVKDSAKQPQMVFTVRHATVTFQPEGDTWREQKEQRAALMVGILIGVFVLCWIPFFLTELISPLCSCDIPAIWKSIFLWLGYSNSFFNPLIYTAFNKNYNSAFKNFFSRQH
OPRM1-OPRD1 inv = inverse agonist of human OPRM1-OPRD1 heterodimerization | cell-based MOR-DOR heterodimer luminescence, inverse agonism | inhibition, % at 9.3 µM | 0.21% of 340,000 active; in the data active = inhibition above about 22%, passing the limit was not always enough;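 note: 0% = cells with DMSO and 100% = wells without cells with DMSO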
m5-HT2A agonist = agonists of mouse serotonin 5-HT2A receptor (HTR2A); P35363; CHO-K1 mHTR2A beta-arrestin complementation, luminescence; percent of 30 µM serotonin response; activation, % at 7.6 µM; 0.66% of 360,000 active; AID 624169;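 active = activation above a run cutoff, the mean activation of all tested compounds plus 3 SD, cut at about 14% in these data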;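 note: 0% = plate median of compound wells and 100% = 30 µM serotonin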
MOR-DOR ag-1 = agonists of human mu-delta opioid receptor heterodimerization; cells, OPRM1-OPRD1 heterodimerization, luminescence; activation, % at 9.3 µM; AID 504326; P35372+P41143; 0.3% of 340,000 active;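 note: 0% = vehicle-treated cells and 100% = reference agonist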
sPLA2-III inh = Blocks human group III sPLA2 activity. QFRET BODIPY PC-A2 liposome hydrolysis, fluorescence. 0.56% of 370,000 active. inhibition, % at 12.2 µM;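 active = inhibition above mean plus 3 SD of compounds lying within the high and low control bounds, cut at about 19% in these data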;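 note: 0% = median of test compound wells and 100% = no enzyme DMSO wells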
HTR5A inv ag = HTR5A inverse agonism, opioid heterodimer counter-screen; P47898; HTR5A cell line, luminescence; inhibition, % at 9.3 µM; 0.083% of 340,000 active; in the data active = inhibition mostly above about 23%, no sharp cut-off; inactive = mostly below about 18%;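 note: 0% = cells with DMSO and 100% = no-cell wells with DMSO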
MOR-DOR ag-2 = counter-screen for HTR5A agonists: OPRM1-OPRD1 heterodimerization agonism; shares compounds with HTR5A ag; U2OS counter-screen cells, complementation luminescence, 3 h; activation, % at 9.3 µM; 13% of 800 active
HTR5A ag conf = confirmation of human HTR5A agonists; shares compounds with HTR5A ag; HTR5A agonist cell assay, luminescence; activation, % at 9.3 µM; 17% of 800 active; in the data active = activation above about 17%;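 note: 0% = cells with vehicle only and 100% = full reference agonist response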
Active calls of the source: *; . = no result given. In the library only some 2.2% were active in any assay of this set; here they are far more common. Cut-off read from the data, not from the text of the source, unless noted: active = activation above about 18%; inactive = the rest.

SMILES	HTR5A ag	OPRM1-OPRD1 inv	m5-HT2A agonist	MOR-DOR ag-1	sPLA2-III inh	HTR5A inv ag	MOR-DOR ag-2	HTR5A ag conf
C=CCN(CC#Cc1ccccc1)Cc1ccc2c(c1)OCO2	.	.	.	.	1.8	.	.	.
COc1cccc(NC(=O)c2ccccc2N2C(=O)C3C4C=CC(C4)C3C2=O)c1 (stereo unspecified)	7.4	5.8	2.3	-1.1	3.1	0.7	.	.
COc1ccccc1CNC(=S)Nc1ccc2nc(N3CCN(C)CC3)cc(C)c2c1	69.5*	11.3	-9.2	-2.1	-9.8	-199.3	1.6	70.2*
O=C(CN1C(=O)CSc2ncccc21)NCCN1CCOCC1	16.1*	4.2	-5.9	-0.8	-5.8	-47.9	0.3	1.2
Cc1ccc(CN2CCCCC(NC(=O)c3ccc(COc4ccccc4)cc3)C2=O)cc1 (stereo unspecified)	.	.	.	.	-3.4	.	.	.
O=C(OCC(=O)c1ccccc1Br)c1ccccn1	-2.2	9.5	-0.9	-1.9	-1.4	22.1	.	.
O=C(CCc1ccccc1)N[C@H]1[C@H](OC(=O)c2ccco2)CCC[C@]12C(=O)N(Cc1ccccc1)c1ccccc12	.	.	.	.	-7.0	.	.	.
CCOC(=O)Cc1nc(N2CCN(C(=O)C3CCCO3)CC2)c2c(C)c(C(=O)OCC)sc2n1 (stereo unspecified)	.	.	.	.	-8.3	.	.	.
CCNC(=S)NNc1nncc2ccccc12	16.1*	12.3	5.7	-2.6	1.5	-41.3	35.7*	-3.2
O=c1[nH]c2ccccc2cc1-c1nnn(-c2ccccc2)n1	20.7*	9.2	-6.2	-1.7	-0.6	-38.4	59.5*	-2.3
Cc1ccccc1NC(=O)C(=O)NCCc1c[nH]c2ccccc12	34.7*	-16.4	12.9	3.0	-70.3	-190.0	2.2	61.0*
Cc1cccc2cc(CNCC3CCCO3)c(Cl)nc12 (stereo unspecified)	15.0*	4.8	10.1	-0.9	1.6	-41.4	0.2	-1.4
CCC1=[N+](CC(=O)c2ccc(C)cc2)CCn2c(C)ccc21	0.7	4.9	-2.1	-1.0	-7.6	11.0	.	.
CN(C)S(=O)(=O)c1ccc(Cl)c(NC(=O)CSc2nc3c(cc2C#N)C(=O)CC(C)(C)C3)c1	5.9	4.8	2.9	-0.9	-6.5	-1.2	.	.
C=CCN1[C@H](CC(C)C)COc2cc(N3CCCC3)ccc2S1(=O)=O	.	.	.	.	5.7	.	.	.
CC(C)CC1Nc2ncnc(N3CCN(c4ccccc4)CC3)c2N(Cc2ccccc2)C1=O (stereo unspecified)	0.9	-1.5	1.6	0.3	1.3	-2.7	.	.
O=C(O/N=C1/CCSc2ccccc21)c1ccccc1	22.6*	-5.8	5.9	1.1	-3.1	-63.6	4.5	9.8
O=S(=O)(c1cccc(NC(=S)N2CCN(c3cccc(Cl)c3)CC2)c1)C(F)F	15.3*	-92.0	5.5	12.7	-4.9	-43.3	30.9*	2.2
COc1ccc(Cl)cc1NC(=S)N1CCN(c2ccccn2)CC1	-2.3	11.1	0.7	-2.0	1.8	5.8	.	.
c1ccc2c(NCCc3c[nH]c4ccccc34)c3ccccc3nc2c1	17.3*	-17.3	3.1	3.1	-36.7	-67.9	6.9	2.1
O=C(Nc1ccc(Cl)cc1)N1CCN(Cc2nc3ccccc3c(=O)[nH]2)CC1	.	.	.	.	3.0	.	.	.
CC(NCCCOc1cccc2ccccc12)c1ccccc1 (stereo unspecified)	15.4*	-68.1	-4.9	13.8	1.3	-58.1	43.4*	1.8
Cc1cccc(NC(=S)NNC(=O)CCn2nc(C)c([N+](=O)[O-])c2C)c1	-1.6	12.1	-2.2	-2.5	16.7	3.7	.	.
O=C1NC(c2ccccc2)=C(c2nc3ccccc3s2)C(c2ccc(O)cc2)N1 (stereo unspecified)	37.7*	-23.4	8.6	4.4	.	-71.2	12.6	7.7
O=C(N1CCC(Cc2ccccc2)CC1)n1ncc(C(O)(c2ccccc2)c2ccccc2)n1	.	.	.	.	-11.7	.	.	.
COC(=O)Cn1c2ccccc2c2nc(=O)cc(C)n21	-3.1	7.9	3.9	-1.5	-2.8	7.7	.	.
Cc1cc(C)cc(OCC(=O)Nc2nc(-c3ccccn3)cs2)c1	21.0*	-10.5	1.2	2.2	10.6	-30.4	0.3	63.7*
